Test in all cases: NCI-60 one-dose screen, 48 h (100 = growth as untreated, 0 = no growth, -100 = all killed)
For assay [1], the system named is EKVX NSCLC. The conditions noted are these: 10 µM unless noted.
Assay [2] deals with SN12C renal. Conditions: 10 µM unless noted.
Assay [3] concerns UO-31 renal. The conditions noted are these: 10 µM unless noted.
Assay [4] deals with TK-10 renal. The conditions noted are these: 10 µM unless noted.
Assay [5] deals with ACHN renal. The conditions noted are these: 10 µM unless noted.
For assay [6], the system named is CAKI-1 renal. Conditions: 10 µM.
Assay [7] relates to A498 renal. The conditions noted are these: 10 µM unless noted.
Assay [8] relates to CCRF-CEM leukemia. Conditions: 10 µM unless noted.
For assay [9], the system named is RPMI-8226 leukemia. The conditions noted are these: 10 µM unless noted.
For assay [10], the system named is OVCAR-8 ovarian. Conditions: 10 µM unless noted.
Assay [11] has as its system OVCAR-5 ovarian. The conditions noted are these: 10 µM unless noted.
Assay [12] concerns OVCAR-4 ovarian. The conditions noted are these: 10 µM unless noted.
Assay [13] deals with SK-OV-3 ovarian. Conditions: 10 µM unless noted.
For assay [14], the system named is IGROV1 ovarian. The conditions noted are these: 10 µM unless noted.
For assay [15], the system named is HS 578T breast. Conditions: 10 µM unless noted.
Assay [16] relates to NCI/ADR-RES ovarian. Conditions: 10 µM unless noted.

This is part of a sample that, as a whole, favours compounds with a hit. Of some 83,000 tested, about 20% had one in any assay.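 Each cell line was grown in a 96-well plate and treated with one concentration of compound for 48 hours. Values below 10 were considered active.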 Unmarked numbers belong to inactive results. Calls of active or inactive are those of the source.

As to `COc1cc2c3c(n(CCCN4CCC[C@H]4C(N)=O)c(=O)c2cc1OC)-c1cc2c(cc1C3=O)OCO2`, the growth in assay [1] is 36.2%; in assay [2], 17%; in assay [3], 17.5%; in assay [4] it was 59%; in [5], 0.589% (active); in [6], 14.6%. Moreover, the growth in [7] was -31% (active); in assay [8] it was -4.01% (active); in assay [9], -26.3% (active); in [10], -44.9% (active); in assay [11] it was 26.6%; in assay [12], 21.7%. In addition, the growth was -22.7% (active) in assay [13], 33.7% in assay [14], 70.9% in assay [15] and 9.81% (active) in [16].

On to `C=CCn1c(SCC(=O)Nc2cccc(C(=O)/C=C/c3cccc([N+](=O)[O-])c3)c2)nc2ccccc2c1=O`, for which the growth is 96% in [1]; 98.3% in assay [2]; 79% in assay [3]; 98.4% in assay [4]; 96.5% in assay [5]; 81.2% in [6]. Also, the growth is 81.1% in assay [7]; 94.5% in assay [8]; 17% in [9]; 94.2% in [10]; 92.5% in assay [11]; 92% in [12]. In addition, the growth is 116% in assay [13], 96.8% in [14], 91.9% in assay [15] and 95.7% in assay [16].

On to `CCN1CCN(Cc2ccc(C(=O)Nc3nc4ccc(Oc5ccnc(C(=O)NC)c5)cc4s3)cc2C(F)(F)F)CC1`, for which the growth in [1] is 52.4%; in assay [2] it was 77.4%; in assay [3], 33.2%; in assay [4], 91.6%; in assay [5], 57.4%; in assay [6] it was 47.2%. Besides, the growth in assay [7] was 74.1%; in [8], 60.6%; in [9] it was 26.4%; in [10] it was 60.8%; in assay [11], 76.7%; in assay [12] it was 61%. The growth in assay [13] is 83.7%; in assay [14], 70.3%; in assay [15], 51.9%; in assay [16] it was 67%.

Turning to `COc1ccc([C@@H]2[C@@H](O)C(=O)N2c2cc(OC)c(OC)c(OC)c2)cc1Cl`, the growth is 52.4% in assay [1]; 25.6% in assay [2]; 31.8% in [3]; 89.4% in [4]; 27.9% in assay [5]; 30.6% in assay [6]. For the same molecule, the growth in assay [7] is -16.9% (active); in assay [8], 19.6%; in assay [9] it was 28.4%; in assay [10], -11.7% (active); in assay [11], 28.9%; in assay [12], 68.7%. The growth in assay [13] is 23.9%; in [14], 27.1%; in assay [15], 8.59% (active); in assay [16] it was -21.2% (active).

`Cc1ccccc1/C=C/c1nn2c(-c3ccoc3C)nnc2s1`: the growth was 100% in assay [1]; 101% in [2]; 85.4% in assay [3]; 95.5% in assay [4]; 102% in [5]; 89.8% in assay [6]. Also, the growth in [7] is 89.5%; in assay [8], 108%; in assay [9], 91.4%; in assay [10], 97.1%; in [11], 100%; in assay [12] it was 99.6%. In addition, the growth in assay [13] was 118%; in assay [14], 107%; in [15], 111%; in assay [16], 93.7%.

As for `COc1cc2c3c(n(CCCNC4CCC4)c(=O)c2cc1OC)-c1cc2c(cc1C3=O)OCO2`, the growth in assay [1] was -38.4% (active); in [2], -48.9% (active); in assay [3], -70.9% (active); in assay [4], 98.8%; in assay [5] it was -89.7% (active); in [6], -82.2% (active). The growth in assay [7] is 74.4%; in [8], -6.07% (active); in assay [9] it was -39.1% (active); in assay [10], -49.8% (active); in assay [11], -72.4% (active); in [12] it was -57.9% (active). The growth was 23.4% in assay [13], -53.3% (active) in [14], 84.1% in assay [15] and -32.4% (active) in [16].

For the molecule `COc1ccc2c(C3=C(c4cn(C)c5ccccc45)C(=O)NC3=O)coc2c1`, the growth was 50.7% in [1]; 32.3% in assay [2]; 37.8% in assay [3]; 79.4% in [4]; 37.4% in [5]; 42% in [6]. For the same molecule, the growth is 34.9% in assay [7]; 18.8% in [8]; 11.6% in assay [9]; 41% in assay [10]; 43% in [11]; 79% in [12]. Further, the growth was 47.6% in [13], 47.2% in [14], 9.64% (active) in [15] and 25.1% in [16].

Consider `O=c1cc(-c2ccccc2)nc2sc(-c3c[nH]c4ccc(Br)cc34)nn12`, for which the growth is 91.2% in assay [1]; 94.9% in assay [2]; 79.6% in [3]; 110% in assay [4]; 96.3% in assay [5]; 91.4% in assay [6]. Besides, the growth was 85.5% in assay [7]; 123% in [8]; 112% in assay [9]; 106% in assay [10]; 100% in assay [11]; 105% in assay [12]. The growth in [13] was 110%; in assay [14], 98.9%; in assay [15] it was 113%; in [16], 101%.

Take `COc1ccc([C@H]2[C@H](O)C(=O)N2c2cc(OC)c(OC)c(OC)c2)cc1Cl`: the growth in assay [1] is 50.1%; in [2], 22.2%; in assay [3] it was 32.8%; in assay [4] it was 85.4%; in assay [5], 26.6%; in assay [6], 30.6%. The growth is -17% (active) in assay [7]; 16.4% in assay [8]; 19% in [9]; -12.7% (active) in assay [10]; 30.3% in assay [11]; 74.4% in assay [12]. The growth was 27.3% in assay [13], 22.8% in assay [14], 13.6% in [15] and -10.6% (active) in assay [16].

Source of the values: PubChem BioAssay (NCI).
